Measured values as given in PubChem BioAssay (NCI).
Compounds without any hit were thinned out: in the full panel of roughly 79,000, 15% have a hit. Active and inactive are the calls of the source. Cut-off read from the data, not from the text of the source: active = growth inhibition above about 70%; inactive = the rest.

What was measured:
[1] = NCI Yeast Anticancer Drug Screen. Data for the rad52 strain (AID 147);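 note: 0% = growth of vehicle-treated control cultures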; settings: S. cerevisiae rad52 mutant growth inhibition, active compounds read high
Procedure, shortened: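 Screen used a yeast mutant impaired in DNA repair. After compound exposure, growth was measured. Values reflect inhibition compared with vehicle-treated cells.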

[2] = NCI Yeast Anticancer Drug Screen. Data for the wt1 strain (AID 149);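 note: 0% = growth of vehicle-treated wt1 cultures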; settings: S. cerevisiae wt1 strain (SPY 50644) growth inhibition, active compounds read high
Procedure, shortened: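 wt1 strain grown with compound or vehicle; inhibition taken from the growth difference.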

[3] = NCI Yeast Anticancer Drug Screen. Data for the rad50EPP+ strain (AID 151);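 note: 0% = growth of vehicle-treated control cultures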; settings: S. cerevisiae rad50 mutant strain, active compounds read high
Procedure, shortened: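 Exposing the rad50EPP+ strain to each compound, growth was compared with vehicle-only cultures to give inhibition.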

[4] = NCI Yeast Anticancer Drug Screen. Data for the mgt1 strain (AID 153); settings: S. cerevisiae mgt1 mutant growth inhibition, active compounds read high
Procedure, shortened: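 Genetically defined yeast (mgt1) treated with compound; inhibition of growth expressed against vehicle-treated controls.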

[5] = NCI Yeast Anticancer Drug Screen. Data for the rad50 strain (AID 155);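 note: 0% = growth of vehicle-only cultures of the same strain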; settings: S. cerevisiae rad50 strain growth inhibition, active compounds read high
Procedure, shortened: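 DNA repair mutant yeast, compound exposure, growth read-out; inhibition is taken relative to vehicle.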

[6] = NCI Yeast Anticancer Drug Screen. Data for the mec2-1 strain (AID 157); settings: S. cerevisiae mec2-1 strain, active compounds read high
Procedure, shortened: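 Readout is yeast growth inhibition, normalised to vehicle-treated controls, in the mec2-1 strain exposed to compound.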

[7] = NCI Yeast Anticancer Drug Screen. Data for the rad14 strain (AID 159);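 note: 0% = growth of vehicle-treated control cultures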; settings: S. cerevisiae rad14 strain growth inhibition, active compounds read high
Procedure, shortened: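 DNA repair-defective yeast, compound-exposed; % growth inhibition derived by comparison with vehicle-treated controls.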

[8] = NCI Yeast Anticancer Drug Screen. Data for the sgs1 mgt1 strain (AID 161);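 note: 0% = growth of cultures given vehicle only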; settings: S. cerevisiae sgs1 mgt1 strain, active compounds read high
Procedure, shortened: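 Growth of a repair-deficient yeast mutant was monitored after compound treatment and expressed as inhibition relative to vehicle-treated cultures.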

[9] = NCI Yeast Anticancer Drug Screen. Data for the CLN2oe strain (AID 163);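 note: 0% = growth of vehicle-only control cultures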; settings: S. cerevisiae CLN2oe strain, active compounds read high
Procedure, shortened: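 Values reflect how much compound exposure reduced yeast growth, referenced to vehicle-exposed cells. Assay organism is a strain with a defined genetic change affecting cell-cycle control.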

[10] = NCI Yeast Anticancer Drug Screen. Data for the cln2 rad14 strain (AID 165);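 note: 0% = growth equal to vehicle treated cultures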; settings: S. cerevisiae cln2 rad14 strain, active compounds read high
Procedure, shortened: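 Relative to vehicle controls, growth inhibition of compound-treated cln2 rad14 yeast was recorded.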

[11] = NCI Yeast Anticancer Drug Screen. Data for the bub3 strain (AID 167); settings: S. cerevisiae bub3 mutant strain, active compounds read high
Procedure, shortened: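 In this screen, a yeast mutant lacking normal mitotic checkpoint function is challenged with compound. Relative growth versus vehicle gives the inhibition value.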

[12] = NCI Yeast Anticancer Drug Screen. Data for the wt2 strain (AID 169);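 note: 0% = growth of vehicle-treated yeast cultures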; settings: S. cerevisiae wt2 strain growth inhibition, active compounds read high
Procedure, shortened: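 Values express reduction in yeast growth under compound treatment, referenced to vehicle-treated cells.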

[13] = NCI Yeast Anticancer Drug Screen. Data for the mlh1 strain (AID 171);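 note: 0% = growth of vehicle-treated control cultures of the same strain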; settings: S. cerevisiae mlh1 strain growth inhibition, active compounds read high
Procedure, shortened: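 Steps: expose the defined-mutant yeast strain to compound; expose a parallel culture to vehicle; measure growth; express compound effect as inhibition relative to the vehicle culture.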

[14] = NCI Yeast Anticancer Drug Screen. Data for the sgs1 strain (AID 173);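 note: 0% = growth of vehicle-only control cultures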; settings: S. cerevisiae sgs1 mutant, active compounds read high
Procedure, shortened: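 Treat defined-mutant yeast with compound; measure growth; calculate inhibition relative to vehicle-treated cells.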

[15] = NCI Yeast Anticancer Drug Screen. Data for the mlh1 rad18 strain (AID 175); settings: S. cerevisiae mlh1 rad18 strain growth inhibition, active compounds read high
Procedure, shortened: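 Test agents were incubated with a yeast strain of defined genotype (DNA damage repair defect). Inhibition of growth was derived by comparison with vehicle-exposed cultures.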

[16] = NCI Yeast Anticancer Drug Screen. Data for the rad18 strain (AID 177); settings: S. cerevisiae rad18 mutant growth inhibition, active compounds read high
Procedure, shortened: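 A genetically defined yeast mutant impaired in DNA damage repair was treated with test compounds, then its growth was measured against cultures receiving vehicle alone.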

[17] = at 5.0 µM (retest, dose inferred, filed as 0.5)
[18] = at 50.0 µM (retest, dose inferred, filed as 5.0)

Measured: growth inhibition

COc1cc([C@@H]2c3cc4c(cc3C[C@@H]3COC(=O)C32)OCO4)cc(OC)c1O (stereo partly drawn)
active: [1]; at 11.0 µM 93% | [1]; at 33.0 µM 95% | [1]; at 100.0 µM 96% | [2]; at 33.0 µM 86% | [2]; at 100.0 µM 93% | [4]; at 100.0 µM 93% | [5]; at 3.7 µM 76% | [5]; at 11.0 µM 94% | [5]; at 33.0 µM 96% | [5]; [18] 96% | [5]; at 50.0 µM 97.1% | [5]; at 100.0 µM 97% | [6]; at 33.0 µM 92% | [6]; at 50.0 µM 98.8% | [6]; at 100.0 µM 96% | [7]; at 33.0 µM 75% | [7]; at 100.0 µM 93% | [8]; at 50.0 µM 78.3% | [10]; [18] 93% | [10]; at 50.0 µM 86.2% | [11]; at 50.0 µM 89.5% | [12]; at 33.0 µM 77% | [12]; at 100.0 µM 88% | [13]; at 33.0 µM 86% | [13]; at 100.0 µM 93% | [14]; at 11.0 µM 72% | [14]; at 33.0 µM 90% | [14]; at 100.0 µM 96% | [15]; at 50.0 µM 96.9% | [16]; at 33.0 µM 86% | [16]; at 100.0 µM 93%
inactive: [1]; at 1.2 µM 42% | [1]; at 3.7 µM 62% | [2]; at 1.2 µM 32% | [2]; at 3.7 µM 34% | [2]; at 11.0 µM 65% | [3]; at 1.2 µM -5% | [3]; at 3.7 µM -6% | [3]; at 11.0 µM -4% | [3]; at 33.0 µM -4% | [3]; at 100.0 µM -6% | [4]; at 1.2 µM 29% | [4]; at 3.7 µM 22% | [4]; at 11.0 µM 53% | [4]; at 33.0 µM 59% | [5]; at 1.2 µM 53% | [5]; [17] 64% | [6]; at 1.2 µM 1% | [6]; at 3.7 µM 17% | [6]; [17] 3% | [6]; at 11.0 µM 49% | [6]; [18] 46% | [7]; at 1.2 µM 9% | [7]; at 3.7 µM 8% | [7]; at 11.0 µM 65% | [8]; [17] 5% | [8]; [18] 45% | [9]; at 1.2 µM -3% | [9]; at 3.7 µM 0% | [9]; at 11.0 µM 24% | [9]; at 33.0 µM 58% | [9]; at 100.0 µM 51% | [10]; [17] 9% | [11]; at 1.2 µM 3% | [11]; at 3.7 µM 5% | [11]; [17] -36% | [11]; at 11.0 µM 31% | [11]; at 33.0 µM 50% | [11]; [18] 69% | [11]; at 100.0 µM 36% | [12]; at 1.2 µM 2% | [12]; at 3.7 µM 10% | [12]; at 11.0 µM 33% | [13]; at 1.2 µM 9% | [13]; at 3.7 µM 14% | [13]; at 11.0 µM 66% | [14]; at 1.2 µM 20% | [14]; at 3.7 µM 16% | [15]; [17] 2% | [15]; [18] 68% | [16]; at 1.2 µM 2% | [16]; at 3.7 µM 10% | [16]; at 11.0 µM 65%
